Source: PubChem BioAssay (The Scripps Research Institute Molecular Screening Center)
Hits are enriched below; roughly 4.1% of the tested compounds scored in any of these assays.
DAX1 inh-1: blocks DAX1 repression of SF-1 activated StAR promoter; AID 652010; 1.1% of 370,000 active; HEK293T StAR-luciferase reporter, SF-1/DAX-1 repression relief; inhibition, % at 6.8 µM;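 active = inhibition above the mean over all tested compounds plus 3 SD, cut at about 3.6% in these data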;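 also: higher inhibition means more luminescence from relief of DAX-1 repression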
ssDAF-12 act: S. stercoralis DAF-12 activation, primary screen. HEK293 ssDAF-12/GRIP1 lit1-tk-luc reporter, luminescence; % of 3 µM dafachronic acid response. activation, % at 6.8 µM. 1% of 370,000 active;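 active = activation above the mean over all tested compounds plus 3 SD, cut at about 0.9% in these data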
hgDAF12 agonist: agonists of H. glycines DAF-12 nuclear receptor. HEK293 GAL4-hgDAF12 UAS-luciferase reporter, agonist luminescence; normalized to butyrate control. activation, % at 6.8 µM. 1.8% of 370,000 active;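 active = activation above a cutoff set at the mean of all screened compounds plus 3 SD, cut at about 10% in these data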
DAX1 inh-2: inhibits human nuclear receptor DAX1. P51843. HEK293 Gal4-DAX1 luciferase reporter, luminescence. inhibition, % at 6.75 µM. 0.99% of 340,000 active. AID 504766;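 active = inhibition above the mean over all tested compounds plus 3 SD, cut at about 4.2% in these data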;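 also: inhibition shows as a rise in luminescence from relieved DAX1 repression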
Target sequence (P51843 207-470 limits assumed): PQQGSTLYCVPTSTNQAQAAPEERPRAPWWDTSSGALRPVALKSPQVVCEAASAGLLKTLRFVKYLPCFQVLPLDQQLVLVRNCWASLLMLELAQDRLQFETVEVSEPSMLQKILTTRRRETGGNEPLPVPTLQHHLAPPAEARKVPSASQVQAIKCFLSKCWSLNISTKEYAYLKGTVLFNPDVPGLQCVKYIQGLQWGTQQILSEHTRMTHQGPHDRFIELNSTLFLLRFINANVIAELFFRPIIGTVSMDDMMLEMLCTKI
hcDAF12 agonist: activators of H. contortus DAF-12 nuclear receptor; HEK293 hcDAF-12 lit1-tk-luc reporter, luminescence; 0% DMSO, 100% Δ7-dafachronic acid; activation, % at 6.8 µM; 1.4% of 370,000 active;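 active = activation above the mean of all tested compounds plus 3 SD, cut at about 5.5% in these data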
Each line names hits and unclear results; the compound was inactive in the other large screens.

Cc1ccc(-n2c(CSc3nc(C)cc(C)n3)nnc2SCC(=O)NCc2ccco2)cc1	ssDAF-12 act 0.9, hcDAF12 agonist 5.6
CCCCCCCCN1C(=O)[C@@H](CC(=O)NCc2ccc(C)o2)C[C@@]2(C(=O)OC)C1=C[C@H](COCc1ccccc1)O[C@@H]2C	none (no result: DAX1 inh-2)
CCN(CC)C(=O)CC[C@@H]1CC[C@]2(CCCN(C(=O)c3ccno3)C2)O1	none (no result: DAX1 inh-2)
C(=N\Nc1nc(-c2ccccc2)cs1)/c1ccncc1	none
O=C(Nc1ccc(F)cc1)c1cc2ccccc2o1	ssDAF-12 act 1.6, DAX1 inh-2 4.3, hcDAF12 agonist 6.5
COc1ccc(C(=O)CCNc2ccc(F)cc2)cc1	DAX1 inh-2 5.2
Cc1cc(Br)cn2c(Cc3ccsc3)c(-c3ccccc3)nc12	none (no result: DAX1 inh-2)
Cc1csc(NC(=O)c2cc(C)oc2C)n1	ssDAF-12 act 0.9
O=C(N/N=C/c1ccc([N+](=O)[O-])cc1)c1cc(C2CC2)[nH]n1	none
CC(C)=CC(=O)Nc1nc2ccc([N+](=O)[O-])cc2s1	hgDAF12 agonist 13
COc1ccc(C2=NOC(C(=O)NCc3ccco3)C2)cc1 (centres undefined)	hgDAF12 agonist 12
CCSc1nnc(-c2ccc(OC)cc2)o1	hgDAF12 agonist 12
O=C(NCCc1ccccc1Cl)[C@@H]1CCCN1C(=O)[C@@H](NC(=O)N1CCOCC1)c1ccccc1	none (no result: DAX1 inh-2)
CCn1c(COc2ccc(C)cc2)nnc1SCc1cccc(C(F)(F)F)c1	none (no result: DAX1 inh-2)
COC(=O)c1cc(-c2ccc(C)c(C)c2)c(=O)n2c1CCC2	none (no result: DAX1 inh-2)
CC(C)C[C@@H]1COc2cc(F)ccc2S(=O)(=O)N1C	none (no result: DAX1 inh-2)
COC(=O)c1cc(C(c2ccccc2O)C2CCC(C)(C)O2)n2ccccc12 (centres undefined)	none (no result: DAX1 inh-2)
CSC(=S)NN=C(C)c1cccc(C)n1	hcDAF12 agonist 6.0
O=[N+]([O-])c1nn(-c2ccc(Cl)cc2)n(O)c1=NCc1ccccc1	DAX1 inh-2 5.0
CCOC(=O)CC[C@@H]1CC[C@]2(CCCN(C(=O)c3ccccc3)C2)O1	none (no result: DAX1 inh-2)
C=CC(=O)NC1CCCCN(C)C1=O (centres undefined)	none (no result: DAX1 inh-2)
CC(=O)N1CCCN(C(=O)c2ccc3nc(Cc4ccccc4F)oc3c2)CC1	none
COc1cc(/C=N/Nc2ccccn2)ccc1OCC(C)C	hgDAF12 agonist 11
O=C(Nc1ccccc1F)Nc1cccc2ccc(O)cc12	hcDAF12 agonist 6.2
CC(C)(C)c1ccc(OCc2nc(-c3ccccn3)no2)c(Br)c1	hgDAF12 agonist 11.1
CC(C)Cn1c2c(c(=O)[nH]c1=O)C(NS(=O)(=O)c1ccc(Cl)cc1)(C(F)(F)F)C(=O)N2 (centres undefined)	DAX1 inh-2 4.3
Cc1ccc(NC(=O)CCc2ccccc2)cc1C	none
O=C(N/N=C/c1ccc([N+](=O)[O-])cc1)c1[nH]ncc1Br	DAX1 inh-2 4.7
O=C1CCC[C@H]2C[C@H](NCc3ccc(Br)cc3)CC[C@]23CCCN13	none (no result: DAX1 inh-1, DAX1 inh-2)
COc1ccc(/C=C2/SC(=S)N(Cc3ccccc3)C2=O)cc1O	none
CC(C)(C)OC(=O)NCc1cc(F)ccc1/C=C/S(=O)(=O)NCc1ccc(F)cc1	none (no result: DAX1 inh-2)
COc1ccc(N2CCN(CCCNC(=O)Cn3c(=O)c4cccn4c4cccnc43)CC2)c(OC)c1	none (no result: DAX1 inh-1, DAX1 inh-2)
O=C1CCc2cc(S(=O)(=O)NC(Cc3ccccc3)C(=O)NCCC3=CCCCC3)ccc2N1 (centres undefined)	DAX1 inh-2 4.3
Cc1ccn(CCC(=O)NC2CC(C)(C)Cc3c2cnn3-c2ccccc2C)n1 (centres undefined)	DAX1 inh-1 3.8
O=c1oc2ccccc2n1Cc1cccc(Cl)c1	DAX1 inh-2 6.4
COc1cc(OC)cc(-c2noc(-c3csc([C@H]4C[C@H](O)[C@@H](CO)O4)n3)n2)c1	none (no result: DAX1 inh-2)
COc1ccccc1C1CC(c2ccccc2)=NN1S(=O)(=O)c1ccccc1 (centres undefined)	hgDAF12 agonist 11
CCn1c(SCC(=O)NN=Cc2cc(OC)ccc2OC)nnc1-c1ccc(OC)cc1	none (no result: DAX1 inh-2)
COc1ccc(NC(=O)c2cc(C3CCCCN3S(=O)(=O)Cc3ccccc3)on2)cn1 (centres undefined)	hgDAF12 agonist 11 (no result: DAX1 inh-2)
COc1cccc(-c2cc(N3C(=O)Nc4ccccc4N3O)n[nH]2)c1	DAX1 inh-2 4.8
O=C(Nc1ccccc1)OCCN1CCCC12CCC(c1ccccc1)CC2 (centres undefined)	none (no result: DAX1 inh-1, DAX1 inh-2)
Cc1sc2ncnc(N/N=C/c3cccc(O)c3)c2c1C	hcDAF12 agonist 5.6
Cc1ccc(C(=O)N2CCOCC2)cc1[N+](=O)[O-]	none
Cc1ccc(SCC(=O)O/N=C(\N)c2cccc([N+](=O)[O-])c2)cc1	none
Cc1csc2c(=O)sc(NC(=O)c3ccc(F)cc3Cl)nc12	none
Cc1cc(C)n(-c2ncccc2[N+](=O)[O-])n1	none
CC1=C[C@@H]2[C@H]3C(=O)N(Cc4ccccc4)C(=O)[C@H]3[C@@H]1[C@@H]1O[C@@]3(C(=O)N(C)c4ccccc43)C3=C(CCCC3=O)N21	none (no result: DAX1 inh-2)
Cc1ccc(-n2c(COc3cccc(C)c3)n[nH]c2=S)cc1	DAX1 inh-2 4.8
C=CCN=C1NC(CCc2ccccc2)C(C(=O)OC)=C(C)N1Cc1ccccc1C(F)(F)F (centres undefined)	none (no result: DAX1 inh-2)
O=C(/C=C/c1nc2ccccc2s1)N1CCCCCC1	hgDAF12 agonist 11
On1c(-c2ccccc2)nc2ccccc21	none
CCN(CC)CCNC(=O)CNC(=O)c1nn(-c2ccc(OC)c(OC)c2)c(=O)c2ccccc12	DAX1 inh-2 4.9
C/C(=N\NC(=O)c1ccccc1N)c1ccc(NC(=O)Cc2ccccc2)cc1	DAX1 inh-2 6.9
COc1cc(Cn2cc([C@]34C[C@H]5C(=O)N(C)CC(=O)N5[C@H]3N(S(=O)(=O)c3ccccc3)c3ccccc34)c3ccccc32)cc(OC)c1	none (no result: DAX1 inh-1, DAX1 inh-2)
CCCOC(=O)c1ccc(NC(=O)CC(C)(C)C)cc1	DAX1 inh-1 3.8, hgDAF12 agonist 13
COCc1cc(N2CCNC[C@@H]2C)ccc1N1CCN(Cc2ccccc2)[C@@H](C)C1	none (no result: DAX1 inh-2)
O=C(O)C1C2CCC(C2)C1C(=O)Nc1ccccc1 (centres undefined)	DAX1 inh-2 4.3
O=C(NC1CCCCC1)c1cc(C(=O)c2ccccc2Br)c[nH]1	DAX1 inh-2 6.4
Cc1nc2ccccc2c2oc(C(=O)NCCN3CCN(C)CC3)cc12	hgDAF12 agonist 12
OCCc1c[nH]c2ccccc12	DAX1 inh-2 4.5
Cc1cccc(OCc2n[nH]c(=S)n2-c2ccccc2)c1	none
N#Cc1ccc(Cn2nnc(-c3ccc(N4CCOCC4)cc3)n2)cc1	none (no result: DAX1 inh-2)
CCCCCC1C(=O)CCC1CC(=O)OC (centres undefined)	DAX1 inh-2 4.4
Cc1cccc2nc(CSc3ccc(Cl)cc3)cn12	DAX1 inh-1 4.2, hgDAF12 agonist 12
CC(OC(=O)C1CC(=O)N(Cc2ccco2)C1)C(=O)Nc1cccc(C#N)c1 (centres undefined)	none
O=C(CCC(=O)N1CCOc2ccccc21)NCCCN1CCCCC1	none
Cc1ccc(NC(=O)C2COc3ccccc3O2)c(C)c1 (centres undefined)	none
Nc1[nH]c(C(=O)c2ccccc2)c(-c2ccc(Cl)cc2)c1C(=O)c1c[nH]c2cc(F)ccc12	none (no result: DAX1 inh-2)
